This note sets out measurements from PubChem BioAssay (Tox21).

The structures appear in SMILES notation. Records with an inconclusive call do not appear. Where a structure was tested more than once in an assay, its records may differ in their call. Activity calls are given as the source filed them. Unless noted, the call rests on the fitted dose curve; in most records, active means well fitted curve in the direction sought with a large enough effect in the repeat runs; inconclusive means weak or mixed curves; inactive means no such curve, though single readings can be large; an effect the other way counts as inactive or inconclusive.

The nature of assay [1]: qHTS assay for small molecule agonists of the p53 signaling pathway (AID 651631; calls by dose curve; further: nearly all actives have a fitted effect of over 15% in size; further: potency means the concentration at half of the fitted maximal effect). The procedure, abridged: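 p53RE-bla HCT-116 cells; compounds 16 h, 37 °C; LiveBLAzer B/G FRET substrate 2 h RT; fluorescence intensity read-out, qHTS format.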
(In qHTS, concentration-response curves come from the screen itself.)

Assay [2] can be described thus: qHTS assay for small molecules that induce genotoxicity in human embryonic kidney cells expressing luciferase-tagged ATAD5 (AID 651632). Further: nearly all actives have a fitted effect of over 15% in size. The procedure, abridged: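 HEK293T cells carrying a luciferase reporter tagged to ATAD5 were exposed to compound or DMSO vehicle for 16 hr at 37C, 5% CO2. Amplite was added, and after 30 min at room temperature luciferase activity was read as a marker of ATAD5 induction.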

The nature of assay [3]: qHTS assay for small molecule agonists of the p53 signaling pathway - cell viability (AID 651633; calls by dose curve; further: nearly all actives have a fitted effect of over 30% in size; further: potency means the concentration at half of the fitted maximal effect). The method in brief:
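Viability counter-read: CellTiter-Glo luminescence (30 min, room temperature) in the same p53RE-bla plates. These plates had been exposed to compounds for 16 h at 37 C.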

The nature of assay [4]: qHTS assay for small molecules that induce genotoxicity in human embryonic kidney cells expressing luciferase-tagged ATAD5 - cell viability (AID 651634; calls by dose curve; further: nearly all actives have a fitted effect of over 25% in size). The method in brief: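 HEK293T cells expressing luciferase-tagged ATAD5 were exposed to compound or DMSO for 15.5 hr at 37C, 5% CO2. Viability was then read as live-cell protease activity by CellTiter-Fluor fluorescence after 30 min at 37C.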

Assay [5] in a line: qHTS assay for small molecule disruptors of the mitochondrial membrane potential - cell viability (AID 720634; calls by dose curve;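 further: human HepG2 liver cancer cells; series mostly up to about 83 µM; nearly all actives have a fitted effect of over 20% in size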). The procedure, abridged: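 HepG2 cells seeded overnight at 37 C, then exposed to compound or DMSO for 1 hr at 37 C, 5% CO2. m-MPI dye added, then CellTiter-Glo for 30 min at room temperature; viability read as ATP luminescence.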
Assay [6] in a line: qHTS assay for small molecule disruptors of the mitochondrial membrane potential (AID 720635). Further: potency means the concentration at half of the fitted maximal effect. The procedure, abridged: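 Mitochondrial membrane potential tracked with Mito-MPS dye, red aggregates (ex 540/em 590 nm) against green monomers (ex 490/em 535 nm). Compound treatment 1 hr at 37C, dye 30 min in HepG2.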
A short description of assay [7]: qHTS assay to test for compound auto fluorescence at 590 nm (red) in HepG2 cells (AID 720674). The procedure, abridged: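 We screened compounds on adherent HepG2 cells, incubating them for an hour at 37 C in 5% CO2 before reading emission at 590 nm under 540 nm excitation; values reflect equivalence to Rose Bengal sodium fluorescence.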
The nature of assay [8]: qHTS assay to test for compound auto fluorescence at 535 nm (green) in HepG2 cells (AID 720675).
Assay [9] is described as follows: qHTS assay to test for compound auto fluorescence at 460 nm (blue) in HEK293 cells (AID 720678). The method in brief:
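Auto fluorescence in the blue band was quantified as triamterene equivalency. HEK293 cells were seeded at 2,000/well, dosed after a 4-5 hr attachment, and kept overnight at 37C before the 405/460 nm reading.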

Assay [10] is described as follows: qHTS assay to test for compound auto fluorescence at 590 nm (red) in HEK293 cells (AID 720679). The procedure, abridged: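 Autofluorescence equivalency to Rose Bengal sodium, 540/590nm, in HEK293 cells exposed overnight to 23 nL compound per well.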
Assay [11] can be described thus: qHTS assay to test for compound auto fluorescence at 535 nm (green) in HEK293 cells (AID 720680).
Assay [12] in a line: qHTS assay to test for compound auto fluorescence at 460 nm (blue) in HEK293 cell free culture (AID 720681). The method in brief:
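Blue fluorescence (Ex 405/Em 460 nm, triamterene-equivalent) was read immediately after pin transfer of compound or DMSO into medium (DMEM, 10% FBS) without cells.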

The nature of assay [13]: qHTS assay to test for compound auto fluorescence at 535 nm (green) in HEK293 cell free culture (AID 720682). The method in brief: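 Cell-free medium (DMEM, 10% FBS) receives compound or DMSO by pintool. Plate read directly at Ex 485/Em 535 nm. Signal converted to fluorescein equivalency.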
Assay [14] in a line: qHTS assay to test for compound auto fluorescence at 590 nm (red) in HEK293 cell free culture (AID 720683). The method in brief: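 Red-channel autofluorescence of compounds in culture medium (DMEM, 10% FBS), no cells, measured at 540/590 nm. Rose Bengal sodium is the reference fluorophore for equivalence.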
A short description of assay [15]: qHTS assay to test for compound auto fluorescence at 590 nm (red) in HepG2 cell free culture (AID 720684). The method in brief:
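Steps: dispense MEM/10% FBS medium, no cells; pin compound or DMSO vehicle; read red channel, Ex/Em 540/590 nm. Output given as Rose Bengal sodium equivalents.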

Assay [16] in a line: qHTS assay to test for compound auto fluorescence at 460 nm (blue) in HepG2 cell free culture (AID 720685). The procedure, abridged:
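Compound (23 nL) or DMSO pinned into cell-free MEM with 10% FBS; blue fluorescence read at 405/460 nm excitation/emission, expressed as auto-fluorescence equivalency to triamterene.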

Assay [17] is described as follows: qHTS assay to test for compound auto fluorescence at 535 nm (green) in HepG2 cell free culture (AID 720686).
Assay [18] can be described thus: qHTS assay to test for compound auto fluorescence at 460 nm (blue) in HepG2 cells (AID 720687). The method in brief: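 Blue-channel autofluorescence (Ex/Em 405/460 nm, triamterene-equivalent) was measured after 1 hr compound exposure at 37 C, 5% CO2. Cells were HepG2, plated overnight at 37 C in MEM plus 10% FBS.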
Assay [19] has as its target Glucocorticoid receptor (Homo sapiens) (UniProt P04150). Nature of the assay: qHTS assay to identify small molecule agonists of the glucocorticoid receptor (GR) signaling pathway (AID 720691; active means well fitted activation curve with a large enough effect in the signal ratio in the repeat runs, not every such curve was filed as active; the % refers to the signal ratio; further: potency means the concentration at half of the fitted maximal effect). The method in brief: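 GR-bla HeLa cells (beta-lactamase reporter under glucocorticoid response element) were plated 4 h at 37 C/5% CO2, given compounds in DMSO, and incubated 18 h at 37 C. LiveBLAzer B/G FRET substrate was added for 2 h at room temperature, then fluorescence intensity read.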

For assay [20] the target is unchanged. The assay can be described thus: qHTS assay to identify small molecule antagonists of the glucocorticoid receptor (GR) signaling pathway (AID 720692; active means well fitted inhibition curve with a large enough effect in the signal ratio in the repeat runs, not every such curve was filed as active; the % refers to the signal ratio). The procedure, abridged:
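GR-bla HeLa cells (beta-lactamase reporter under glucocorticoid response element) were pre-plated 4 h at 37 C, treated with compounds plus 5 nM dexamethasone (final) for 18 h, then read by LiveBLAzer B/G FRET fluorescence after 2 h.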

Sequence of Glucocorticoid receptor (Homo sapiens) (P04150 whole entry, looked up): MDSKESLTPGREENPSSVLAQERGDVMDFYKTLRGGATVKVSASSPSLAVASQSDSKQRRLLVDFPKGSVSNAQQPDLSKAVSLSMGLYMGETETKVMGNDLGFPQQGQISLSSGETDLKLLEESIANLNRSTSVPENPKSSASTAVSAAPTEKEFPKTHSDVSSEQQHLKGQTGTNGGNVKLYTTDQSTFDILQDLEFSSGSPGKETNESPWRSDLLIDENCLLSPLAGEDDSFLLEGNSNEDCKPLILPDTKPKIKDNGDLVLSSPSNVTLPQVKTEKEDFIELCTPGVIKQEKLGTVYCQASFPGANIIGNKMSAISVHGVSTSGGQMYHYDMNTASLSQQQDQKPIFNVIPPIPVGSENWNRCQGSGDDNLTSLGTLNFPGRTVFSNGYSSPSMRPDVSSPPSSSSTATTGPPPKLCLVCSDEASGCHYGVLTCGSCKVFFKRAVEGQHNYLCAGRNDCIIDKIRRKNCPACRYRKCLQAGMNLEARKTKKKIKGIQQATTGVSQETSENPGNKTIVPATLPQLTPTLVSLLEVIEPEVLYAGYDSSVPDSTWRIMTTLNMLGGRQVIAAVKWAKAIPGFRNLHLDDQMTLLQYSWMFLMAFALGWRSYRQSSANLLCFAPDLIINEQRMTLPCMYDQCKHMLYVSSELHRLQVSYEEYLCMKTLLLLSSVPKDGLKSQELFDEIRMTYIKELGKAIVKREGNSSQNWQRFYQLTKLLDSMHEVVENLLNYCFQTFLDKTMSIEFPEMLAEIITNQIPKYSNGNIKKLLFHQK

As to `c1ccc2c(c1)c1cccc3ccc4cccc2c4c31`, the Potency in assay [1] was 60.7 µM (active); in assay [3] it was 3.04 µM (active) and inactive; in assay [6] it was 30.6 µM (active); in assay [19] it was 48.6 µM (active) and inactive. For the same molecule, the Potency result in assay [2], in assay [4], in [5], in [7], in [8] and in assay [10] was “inactive” throughout. Moreover, the Potency result in [11], in assay [13], in assay [14], in assay [15], in [17] and in assay [20] was “inactive” each time. For the same molecule, the molecule was called inactive in assay [9], in assay [12], in assay [16] and in assay [18].

For `CC(C)OB(OC(C)C)OC(C)C`, the Potency result in [1], in [2], in assay [3], in assay [4], in assay [5] and in assay [6] was “inactive” each time. Besides, the Potency entry in [7], in assay [8], in [10], in [11], in [13] and in assay [14] was “inactive” each time. Also, the Potency entry in assay [15], in [17], in [19] and in assay [20] was “inactive” each time. In addition, the result in [9], in [12], in assay [16] and in assay [18] was inactive.

With `Nc1ccc(S(=O)(=O)Nc2cnc3ccccc3n2)cc1`, the Potency result in assay [1], in assay [2], in assay [3], in assay [4], in assay [5] and in [6] was “inactive” each time. In addition, the Potency result in assay [7], in [8], in assay [10], in assay [11], in assay [13] and in assay [14] was “inactive” each time. For the same molecule, the Potency result in [15], in [17], in assay [19] and in assay [20] was “inactive” in each case. In addition, the outcome in assay [9], in assay [12] and in assay [16] was inactive.

For `Cc1cccc(C(=O)O)c1`, the Potency result in assay [1], in assay [2], in assay [3], in assay [4], in assay [5] and in assay [6] was “inactive” in each case. Further, the Potency result in assay [7], in assay [8], in [10], in assay [11], in assay [13] and in [14] was “inactive” each time. For the same molecule, the Potency result in [15] and in assay [17] was “inactive” in each case. The molecule was called inactive in [9], in [12], in assay [16] and in [18].

As to `COC(C)COC(C)COC(C)CO` (configuration not stated), the Potency result in assay [1], in assay [2], in assay [3], in [4], in [5] and in assay [6] was “inactive” in each case. Besides, the Potency entry in assay [7], in [8], in [10], in assay [11], in assay [13] and in assay [14] was “inactive” each time. For the same molecule, the Potency result in assay [15] and in assay [17] was “inactive” throughout. The outcome in assay [12] and in assay [16] was inactive.

As to `CC(C)(C)NC(=O)[C@H]1CC[C@H]2[C@@H]3CC[C@H]4NC(=O)C=C[C@]4(C)[C@H]3CC[C@]12C`, the Potency result in [1], in [2], in assay [3], in [4], in [5] and in [6] was “inactive” each time. Besides, the Potency result in assay [7], in assay [8], in [10], in [11], in assay [13] and in assay [14] was “inactive” throughout. Also, the Potency result in assay [15], in [17], in assay [19] and in assay [20] was “inactive” throughout. Moreover, the molecule was classed as inactive in [9], in assay [12] and in [16].
